Reference: PubChem BioAssay AID1159580 (chemical genetic matrix, 2015)
Several values for one entry are separate records, joined by “and”; a condition that tells them apart may be missing. Equal values may be shown once. Hit rate of the full screen: of about 5,500 compounds, about 2,000 (36%) were called active. Inconclusive results (about 18%) are left out. Cut-off read from the data, not from the text of the source: active = normalized growth mostly below about 0.91 (no sharp cut-off); inconclusive = no clear call, values can overlap the other calls; inactive = mostly above about 0.92. This is one part of the list.

Experiment: chemical genetic growth profiling, strain panel (AID 1159580);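 note: tested at 20 µM; growth read once vehicle control cultures reached saturation at 30 °C; 1 = growth at the plate median or of vehicle wells; lower values mean less growth of the strain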
Conditions: S. cerevisiae deletion strains, growth OD

Measured: normalized growth

N[C@@H](C(=O)O)[C@@H](O)[C@H](O)[C@H](O)CO
inactive: locus YAL013W, strain DEP1, hits give low values 1.01 | locus YAL021C, strain ccr4, hits give low values 1.01 | locus YAL026C, strain drs2, hits give low values 1.04 | locus YAL030W, strain snc1, hits give low values 1.03 | locus YBL061C, strain skt5, hits give low values 1.03 | locus YBR009C, strain hhf1, hits give low values 1.03 | locus YBR021W, strain FUR4, hits give low values 1.01 | locus YBR023C, strain chs3, hits give low values 1.04 | locus YBR171W, strain sec66, hits give low values 1.04 | locus YBR229C, strain ROT2, hits give low values 1 | locus YBR231C, strain swc5, hits give low values 1.03 | locus YBR279W, strain paf1, hits give low values 1.01 | locus YCL011C, strain gbp2, hits give low values 1.04 | locus YCL016C, strain dcc1, hits give low values 1.02 | locus YCL029C, strain bik1, hits give low values 1.02 | locus YCL061C, strain MRC1, hits give low values 1.02 | locus YCL069W, strain vba3, hits give low values 1.03 | locus YCR088W, strain abp1, hits give low values 1.02 | locus YDL005C, strain med2, hits give low values 1.03 | locus YDL035C, strain GPR1, hits give low values 1.03 | locus YDL040C, strain nat1, hits give low values 1.01 | locus YDL074C, strain BRE1, hits give low values 1.06 | locus YDL101C, strain DUN1, hits give low values 1.01 | locus YDL185W, strain tfp1, hits give low values 1.02 | locus YDL192W, strain arf1, hits give low values 1.03 | locus YDR001C, strain nth1, hits give low values 1.02 | locus YDR069C, strain doa4, hits give low values 1.02 | locus YDR101C, strain arx1, hits give low values 1.02 | locus YDR137W, strain rgp1, hits give low values 1.04 | locus YDR150W, strain NUM1, hits give low values 1.02 | locus YDR159W, strain sac3, hits give low values 1.07 | locus YDR162C, strain NBP2, hits give low values 1.01 | locus YDR195W, strain ref2 1.02 | locus YDR297W, strain sur2, hits give low values 1.03 | locus YDR318W, strain mcm21, hits give low values 1 | locus YDR334W, strain swr1, hits give low values 1.03 | locus YDR335W, strain msn5, hits give low values 1.03 | locus YDR388W, hits give low values 1.01 | locus YDR392W, strain spt3, hits give low values 1.02 | locus YDR502C, strain sam2, hits give low values 1.01 | locus YEL003W, strain gim4, hits give low values 1.03 | locus YEL037C, strain rad23, hits give low values 1.02 | locus YEL061C, strain CIN8 (second series), hits give low values 1.03 | locus YEL061C, strain CIN8, hits give low values 1.02 | locus YER015W, strain faa2, hits give low values 1.03 | locus YER016W, strain bim1, hits give low values 1.02 | locus YER110C, hits give low values 1.02 | locus YER111C, strain swi4, hits give low values 1.03 | locus YER155C, strain BEM2 (second series), hits give low values 1 | locus YER155C, strain BEM2, hits give low values 1.01 | locus YER167W, strain BCK2, hits give low values 1 | locus YFR010W, strain ubp6, hits give low values 1.04 | locus YGL078C, strain dbp3, hits give low values 1.01 | locus YGL086W, strain mad1, hits give low values 1.01 | locus YGL167C, strain pmr1, hits give low values 1.04 | locus YGL173C, strain kem1, hits give low values 1.04 | locus YGL227W, strain vid30, hits give low values 1.02 | locus YGL240W, strain doc1, hits give low values 1.02 | locus YGL248W, strain PDE1, hits give low values 1 | locus YGL253W, strain hxk2, hits give low values 1.04 | locus YGR135W, strain pre9, hits give low values 1.01 | locus YGR252W, strain gcn5, hits give low values 0.967 | locus YHR013C, strain ard1, hits give low values 1.05 | locus YHR027C, strain rpn1, hits give low values 1.04 | locus YHR030C, strain SLT2, hits give low values 1.01 and 1.05 | locus YHR079C, strain IRE1 (second series), hits give low values 1.02 | locus YHR079C, strain IRE1, hits give low values 1.03 | locus YHR094C, strain hxt1, hits give low values 1.02 | locus YHR129C, strain ARP1, hits give low values 1 | locus YHR142W, strain chs7, hits give low values 1.07 | locus YHR200W, strain rpn10, hits give low values 1.02 | locus YIL066C, strain RNR3, hits give low values 1.01 | locus YIL073C, strain SPO22, hits give low values 1.05 | locus YIL125W, strain kgd1, hits give low values 1.02 | locus YIR030C, strain dcg1, hits give low values 1.02 | locus YJL092W, strain hpr5, hits give low values 1.03 | locus YJL095W, strain BCK1 (second series), hits give low values 1.02 | locus YJL095W, strain BCK1, hits give low values 1.01 and 1.04 | locus YJL115W, strain asf1, hits give low values 1.04 | locus YJL129C, strain trk1, hits give low values 1.06 | locus YJL134W, strain LCB3, hits give low values 1.01 | locus YJL154C, strain vps35, hits give low values 1.02 | locus YJL164C, strain tpk1, hits give low values 1.03 | locus YJL166W, strain qcr8, hits give low values 1.03 | locus YJL168C, strain set2, hits give low values 1.02 | locus YJL187C, strain SWE1 (second series), hits give low values 1.01 | locus YJL187C, strain SWE1, hits give low values 1.05 | locus YJR043C, strain POL32, hits give low values 1.02
